Eight compounds from PubChem BioAssay (NCI) can be followed below.

The structures appear in SMILES notation. This is part of a sample that, as a whole, favours compounds with a hit. Of some 83,000 tested, about 20% had one in any assay.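 Treatment: one concentration, 48 hours, 96-well format. Scoring: percent growth, with anything below 10 considered active.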 A number with no mark means an inactive call. Calls of active or inactive are those of the source.

Holding throughout (assay): NCI-60 one-dose screen, 48 h (100 = growth as untreated, 0 = no growth, -100 = all killed)
One assay concerns HCT-15 colon. Particulars: 10 µM unless noted.
The test system of another assay is HT29 colon. Conditions: 10 µM unless noted.
Another assay has as its system SNB-75 CNS. Conditions: 10 µM unless noted.
The next assay relates to SNB-19 CNS. Conditions: 10 µM unless noted.
The test system of another assay is U251 CNS. Conditions: 10 µM unless noted.
The test system of the next assay is PC-3 prostate. Conditions: 10 µM unless noted.
A further assay concerns SK-MEL-5 melanoma. Conditions: 10 µM unless noted.
The subject of the next assay is UACC-62 melanoma. Particulars: 10 µM unless noted.
In a further assay the test system is LOX IMVI melanoma. Conditions: 10 µM unless noted.
The subject of the next assay is SK-MEL-28 melanoma. Particulars: 10 µM unless noted.
Another assay has as its system SK-MEL-2 melanoma. Conditions: 10 µM unless noted.
The test system of the next assay is SN12C renal. Particulars: 10 µM unless noted.
For a further assay, the system named is UO-31 renal. Particulars: 10 µM unless noted.
Another assay relates to TK-10 renal. Particulars: 10 µM unless noted.
In the next assay the test system is ACHN renal. Conditions: 10 µM unless noted.
The subject of a further assay is CAKI-1 renal. Particulars: 10 µM unless noted.
The subject of the next assay is A498 renal. Particulars: 10 µM unless noted.
In the next assay the test system is MOLT-4 leukemia. Conditions: 10 µM unless noted.
The subject of another assay is CCRF-CEM leukemia. Conditions: 10 µM.

For the compound `O=C(OCC1CC2(Cl)C(Cl)=C(Cl)C1(Cl)C2(Cl)Cl)C1C(C(=O)OCC2CC3(Cl)C(Cl)=C(Cl)C2(Cl)C3(Cl)Cl)C2(Cl)C(Cl)=C(Cl)C1(Cl)C2(Cl)Cl` (stereo unspecified), the growth with HCT-15 colon is 99.9%; in the assay with HT29 colon, 99.6%; in the assay with SNB-75 CNS, 97.8%; with SNB-19 CNS, 106%; with U251 CNS, 99.2%; with PC-3 prostate, 105%. For the same compound, the growth is 104% in the assay with SK-MEL-5 melanoma; 107% in the assay with UACC-62 melanoma; 122% in the assay on LOX IMVI melanoma; 112% in the assay on SK-MEL-28 melanoma; 111% in the assay on SK-MEL-2 melanoma; 105% with SN12C renal. Further, the growth is 91.8% in the assay with UO-31 renal; 105% in the assay with TK-10 renal; 95.6% in the assay on ACHN renal; 90.8% in the assay on CAKI-1 renal; 117% in the assay on A498 renal; 85% in the assay with MOLT-4 leukemia.

With `C=CCC(CCC(CC=C)C(=O)OCC)C(=O)OCC` (stereo unspecified), the growth with HCT-15 colon was 105%; in the assay with HT29 colon, 102%; with SNB-75 CNS, 77.8%; in the assay on SNB-19 CNS, 96.2%; in the assay on U251 CNS, 102%; in the assay with PC-3 prostate, 97.9%. Besides, the growth with SK-MEL-5 melanoma was 108%; with UACC-62 melanoma, 101%; in the assay on LOX IMVI melanoma, 92.1%; in the assay with SK-MEL-28 melanoma, 91.1%; in the assay on SK-MEL-2 melanoma, 106%; with SN12C renal it was 100%. Moreover, the growth with UO-31 renal was 88.5%; with TK-10 renal, 91.6%; with ACHN renal it was 108%; with CAKI-1 renal, 103%; in the assay on A498 renal, 120%; in the assay on MOLT-4 leukemia, 104%.

Turning to `O=C(O)CS(=O)c1ccc(Cl)cc1` (stereo unspecified), the growth was 95.9% in the assay on HCT-15 colon; 105% in the assay with HT29 colon; 103% in the assay on SNB-75 CNS; 104% with SNB-19 CNS; 99.7% in the assay on U251 CNS; 110% with PC-3 prostate. For the same compound, the growth is 102% with SK-MEL-5 melanoma; 111% with UACC-62 melanoma; 91% with LOX IMVI melanoma; 105% in the assay on SK-MEL-28 melanoma; 114% with SK-MEL-2 melanoma; 104% in the assay with SN12C renal. In addition, the growth in the assay on UO-31 renal was 102%; in the assay on TK-10 renal it was 96.1%; in the assay on ACHN renal, 95.2%; in the assay with CAKI-1 renal, 115%; in the assay on A498 renal, 91.9%; in the assay with CCRF-CEM leukemia, 98.5%. The growth in the assay on MOLT-4 leukemia is 90.5%.

For `O=C(CCC(=O)N(CCO)CCO)N(CCO)CCO`, the growth was 94.9% in the assay with HCT-15 colon; 98.6% in the assay on HT29 colon; 94% with SNB-75 CNS; 108% in the assay on SNB-19 CNS; 105% in the assay with U251 CNS; 100% with PC-3 prostate. Also, the growth in the assay with SK-MEL-5 melanoma was 114%; in the assay on UACC-62 melanoma, 109%; in the assay with LOX IMVI melanoma, 101%; with SK-MEL-28 melanoma, 106%; in the assay with SK-MEL-2 melanoma it was 102%; with SN12C renal, 106%. The growth is 86% in the assay on UO-31 renal; 99.5% in the assay with TK-10 renal; 107% in the assay on ACHN renal; 93.3% in the assay with CAKI-1 renal; 120% with A498 renal; 90.8% with MOLT-4 leukemia.

As to `CCN(CC)CCCNc1c2ccc(Cl)cc2nc2ccc(OC)cc12`, the growth is 1.74% (active) with HCT-15 colon; -15.4% (active) in the assay with HT29 colon; -44.9% (active) in the assay on SNB-75 CNS; 10.2% with SNB-19 CNS; -14.9% (active) in the assay with U251 CNS; -34.6% (active) in the assay on PC-3 prostate. Besides, the growth is -96.3% (active) with SK-MEL-5 melanoma; 50.3% with UACC-62 melanoma; -43.1% (active) in the assay with LOX IMVI melanoma; -72.3% (active) with SK-MEL-28 melanoma; -3.63% (active) in the assay with SK-MEL-2 melanoma; 10.7% with SN12C renal. For the same compound, the growth in the assay on UO-31 renal was -69.2% (active); in the assay with TK-10 renal, -4.36% (active); in the assay with ACHN renal, 1.29% (active); in the assay on CAKI-1 renal, 4.67% (active); in the assay on A498 renal, -62.2% (active); in the assay with CCRF-CEM leukemia it was -10.1% (active). Moreover, in the assay with MOLT-4 leukemia, the growth is -20.8% (active).

Consider `CCn1cnc(C[C@H](NC(=O)[C@@H](NC(=O)Nc2cc(C(F)(F)F)cc(C(F)(F)F)c2)C(C)(C)C)C(=O)OC)c1`, for which the growth with HCT-15 colon is -68% [100 µM] (active); with HT29 colon, -82.9% [100 µM] (active); with SNB-75 CNS, -98.8% [100 µM] (active); with SNB-19 CNS, -98.2% [100 µM] (active); in the assay with U251 CNS, -94.5% [100 µM] (active); with PC-3 prostate, -91.2% [100 µM] (active). Further, the growth is -98% [100 µM] (active) in the assay with SK-MEL-5 melanoma; -98.7% [100 µM] (active) with UACC-62 melanoma; -87.4% [100 µM] (active) in the assay with LOX IMVI melanoma; -96% [100 µM] (active) in the assay on SK-MEL-28 melanoma; -91% [100 µM] (active) in the assay on SK-MEL-2 melanoma; -96.2% [100 µM] (active) with SN12C renal. Moreover, the growth with UO-31 renal is -94.1% [100 µM] (active); with TK-10 renal, -97.6% [100 µM] (active); with ACHN renal, -95.8% [100 µM] (active); in the assay with CAKI-1 renal, -96% [100 µM] (active); with A498 renal it was -91.6% [100 µM] (active); with MOLT-4 leukemia it was -49% [100 µM] (active).

Consider `COC(=O)/C=C1/CCCCC1(C)C(=O)OC` (stereo unspecified), for which the growth is 93.1% with HCT-15 colon; 102% with HT29 colon; 91.6% with SNB-75 CNS; 102% with SNB-19 CNS; 97.2% in the assay on U251 CNS; 102% in the assay on PC-3 prostate. Also, the growth was 112% in the assay on SK-MEL-5 melanoma; 106% in the assay on UACC-62 melanoma; 102% in the assay on LOX IMVI melanoma; 100% with SK-MEL-28 melanoma; 108% in the assay on SK-MEL-2 melanoma; 101% in the assay with SN12C renal. Further, the growth in the assay with UO-31 renal was 95.3%; in the assay on TK-10 renal, 104%; in the assay on ACHN renal, 112%; in the assay on CAKI-1 renal, 107%; in the assay with A498 renal, 107%; with MOLT-4 leukemia it was 99.6%.

For `[N-]=[N+]=Nc1ncc(-c2ccc(C(F)(F)F)cc2)c(NC2CCCCCC2)n1`, the growth with HCT-15 colon was 25.9% [100 µM]; with HT29 colon it was 31.4% [100 µM]; in the assay on SNB-75 CNS, 49.6% [100 µM]; with SNB-19 CNS it was 40.9% [100 µM]; in the assay with U251 CNS, 30.3% [100 µM]; in the assay with PC-3 prostate, -8.57% [100 µM] (active). In addition, the growth in the assay on SK-MEL-5 melanoma was 26.5% [100 µM]; in the assay with UACC-62 melanoma it was 25.5% [100 µM]; in the assay on LOX IMVI melanoma, 39.9% [100 µM]; in the assay on SK-MEL-28 melanoma, 68.2% [100 µM]; in the assay on SK-MEL-2 melanoma, 5.91% [100 µM] (active); in the assay with SN12C renal, 42.5% [100 µM]. The growth in the assay on UO-31 renal was 22.1% [100 µM]; in the assay with TK-10 renal, 45.3% [100 µM]; in the assay with ACHN renal, 26.8% [100 µM]; in the assay with CAKI-1 renal it was -14.6% [100 µM] (active); in the assay with A498 renal it was 32.9% [100 µM]; with MOLT-4 leukemia it was 16.9% [100 µM].
